One assay relates to C33A. Nature of the assay: Primary qHTS to identify gynecologic anti-cancer compounds using libraries of approved drugs and bioactive compounds (AID 1345084). Further: nearly all actives have a fitted effect of over 55% in size. The conditions noted are these: Gynecologic cancer cell panel viability, ATPlite luminescence, 48 h; series mostly up to 57.5 µM. A digest of the protocol:
(§1)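 Measured: luminescence after ATPlite addition (15 min, RT). Exposure: 48 h, 37 C, 5% CO2.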
For orientation: In qHTS, concentration-response curves come from the screen itself.

For another assay, the system named is CAOV3. The description is as above. The note with it: Gynecologic cancer cell panel viability, ATPlite luminescence, 48 h; series mostly up to 57.5 µM. An outline of the steps: as §1
On the technique in general: In ATP-based viability assays light output follows the ATP content of the culture.

The subject of the next assay is CASKI. The description is as above. The conditions noted are these: Gynecologic cancer cell panel viability, ATPlite luminescence, 48 h; series mostly up to 57.5 µM. An outline of the steps: as §1
A further assay deals with Hek293T. Described as above. The conditions noted are these: Gynecologic cancer cell panel viability, ATPlite luminescence, 48 h, control line for the selectivity index; series mostly up to 57.5 µM. An outline of the steps: as §1
The test system of a further assay is OV90. The assay is described as above. The conditions noted are these: Gynecologic cancer cell panel viability, ATPlite luminescence, 48 h; series mostly up to 57.5 µM. An outline of the steps:
as §1

For a further assay, the system named is SKOV3. The description is as above. The conditions noted are these: Gynecologic cancer cell panel viability, ATPlite luminescence, 48 h; series mostly up to 57.5 µM. A digest of the protocol:
as §1

For a further assay, the system named is Tov-21-G. The assay is described as above. The note with it: Gynecologic cancer cell panel viability, ATPlite luminescence, 48 h; series mostly up to 57.5 µM. A digest of the protocol:
as §1

The test system of a further assay is Es-2. The assay is described as above. The note with it: Gynecologic cancer cell panel viability, ATPlite luminescence, 48 h; series mostly up to 57.5 µM. An outline of the steps: as §1
The test system of a further assay is HeLa. The assay is described as above. The conditions noted are these: Gynecologic cancer cell panel viability, ATPlite luminescence, 48 h; series mostly up to 57.5 µM. A digest of the protocol: as §1
Another assay relates to JEG-3. The description is as above. The conditions noted are these: Gynecologic cancer cell panel viability, ATPlite luminescence, 48 h; series mostly up to 57.5 µM. A digest of the protocol: as §1
A further assay deals with Tov112D. Described as above. The conditions noted are these: Gynecologic cancer cell panel viability, ATPlite luminescence, 48 h; series mostly up to 57.5 µM. A digest of the protocol: as §1
Assay [1] is described as follows: qHTS assay to identify inhibitors of the type 1 interferon - major histocompatibility complex class I in skeletal muscle: Counter screen cell viability and HiBit confirmation (AID 1347412). Further: nearly all actives have a fitted effect of over 60% in size. The note with it: iHSKM muscle cells + IFN-b, HiBiT or CellTiter-Glo, 24 h. A digest of the protocol:
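After 24 h with human IFN-beta (4 ng/ml) and compound titrations (top 46 uM final, 1:3, 12 points), HLA-B HiBit myoblasts were lysed for either Nano-Glo HiBiT luminescence or CellTiter Glo viability on paired plates.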

The next assay relates to PA-1. The experiment in a line: Primary qHTS to identify gynecologic anti-cancer compounds using libraries of approved drugs and bioactive compounds (AID 1345084). Further: nearly all actives have a fitted effect of over 55% in size. The conditions noted are these: Gynecologic cancer cell panel viability, ATPlite luminescence, 48 h; series mostly up to 57.5 µM. An outline of the steps: as §1

Inconclusive results are not listed. Values without a mark were called inactive. Active and inactive are the calls of the source. The call rests on the fitted dose curve; in most records, active means well fitted curve in the direction sought with a large enough effect; inconclusive means small, poorly fitted or top-dose-only effect, or another doubt; inactive means no such curve, though single readings can be large; an effect the other way counts as inactive or inconclusive.
Potency means the concentration at half of the fitted maximal effect.

For the compound `Cc1c(CN2CCN(C(=O)C(C)O)CC2)sc2c(N3CCOCC3)nc(-c3cnc(N)nc3)nc12` (stereo not drawn), the Potency was 2 µM (active) in the assay with C33A; 1.41 µM (active) in the assay with CAOV3; 1.26 µM (active) in the assay with CASKI; 0.891 µM (active) in the assay on Hek293T; 1.78 µM (active) in the assay on OV90; 1 µM (active) in the assay on SKOV3. In the assay with Tov-21-G, the Potency is 2.24 µM (active).

As to `COc1ccc(-c2cnc3ccc(NCc4ccc(S(N)(=O)=O)cc4)nn23)cc1OC`, the Potency entry with C33A, in the assay on CAOV3, in the assay with Es-2, with HeLa, with Hek293T and in the assay on JEG-3 was “inactive” each time. The Potency entry in the assay with Tov-21-G and with Tov112D was “inactive” each time.

`CN1C2CCC1CC(OC(=O)[C@H](CO)c1ccccc1)C2` (stereo partly drawn): the Potency result with C33A, with CAOV3, in the assay with CASKI, with Hek293T and in the assay with JEG-3 was “inactive” in each case.

Consider `CCN1CCN(Cc2ccc(Nc3ncc(F)c(-c4cc(F)c5nc(C)n(C(C)C)c5c4)n3)nc2)CC1`, for which the Potency entry in the assay with C33A, in the assay with CAOV3, with CASKI, in the assay on Es-2, in the assay on Hek293T and in the assay with JEG-3 was “inactive” throughout. For the same compound, the Potency result with OV90 and with Tov112D was “inactive” throughout. For the same compound, the Potency was 8.83 µM (active) in assay [1] (HiBiT) and 22.2 µM (active) in assay [1] (Viability).

Take `C=C(C)C(=O)O[C@H]1C[C@@](C)(O)C(=O)CC(O)/C(C)=C\[C@H]2OC(=O)C(=C)[C@H]12` (stereo partly drawn): the Potency entry with C33A, in the assay on CAOV3, with CASKI, in the assay on HeLa, in the assay with Hek293T and with JEG-3 was “inactive” in each case. The Potency entry in the assay with OV90 and with Tov112D was “inactive” each time.

Turning to `C=C1C(=O)O[C@@H]2C/C(C)=C\C(=O)/C=C(\C)[C@@H](OC(=O)/C(C)=C\C)[C@H](O)[C@@H]12`, the Potency was 10 µM (active) in the assay with C33A; 7.94 µM (active) in the assay with CAOV3; 4.47 µM (active) in the assay on Es-2; 7.94 µM (active) in the assay with Hek293T; 7.08 µM (active) in the assay on JEG-3; 2.82 µM (active) in the assay on PA-1. In addition, the Potency with SKOV3 was 11.2 µM (active); with Tov-21-G it was 7.94 µM (active); in the assay with Tov112D it was 11.2 µM (active). For the same compound, in the assay with CASKI, the Potency result was “inactive”.

Turning to `COc1cc2nc(N3CCC(N4CCCCC4)CC3)nc(NC3CCCCCC3)c2cc1OC`, the Potency in the assay with C33A was 25.1 µM (active); with CAOV3 it was 7.08 µM (active); in the assay on OV90 it was 22.4 µM (active); with SKOV3, 22.4 µM (active).

For `Cc1ccc(S(=O)(=O)Cc2nc(-c3ccc(C(=O)NCc4cccnc4)cc3)oc2C)cc1`, the Potency result with C33A, in the assay with CAOV3, with JEG-3 and in the assay with OV90 was “inactive” throughout.

Regarding `COc1c2ccoc2cc2oc(CO[C@@H]3O[C@H](CO)[C@@H](O)[C@H](O)[C@H]3O)cc(=O)c12`, the Potency entry in the assay with C33A, with CASKI, in the assay on Es-2, with HeLa, in the assay with Hek293T and in the assay on JEG-3 was “inactive” throughout. The Potency result in the assay with OV90, with PA-1, with SKOV3, in the assay on Tov-21-G and in the assay with Tov112D was “inactive” in each case.

In the case of `C=C1C(=O)O[C@@H]2/C=C(\C)C(=O)/C=C/[C@](C)(O)C[C@@H](OC(=O)C(C)C)[C@@H]12`, the Potency in the assay on C33A is 8.91 µM (active); in the assay with CAOV3 it was 2.82 µM (active); in the assay with Es-2, 3.16 µM (active); in the assay on Hek293T, 4.47 µM (active); with PA-1, 4.47 µM (active); with SKOV3, 5.62 µM (active). Moreover, the Potency in the assay with Tov-21-G was 3.98 µM (active); with Tov112D, 15.8 µM (active).

As for `Cc1nc(NC(=O)N2CCCC2C(N)=O)sc1-c1csc(C(C)(C)C)n1` (stereo not drawn), the Potency entry in the assay with C33A, in the assay with CAOV3, in the assay with Es-2, in the assay with Hek293T, in the assay on JEG-3 and in the assay with OV90 was “inactive” throughout. Moreover, the Potency entry in the assay on Tov-21-G and in the assay on Tov112D was “inactive” in each case. Also, the Potency in the assay on SKOV3 was 3.16 µM (active).

In the case of `CC(C)Oc1ccc(C(=O)NC(CNC(=O)CN(C)C)Cc2ccc(-c3cn4cccc(C(C)O)c4n3)cc2)cc1Cl` (stereo not drawn), the Potency entry with C33A, in the assay with CAOV3, in the assay with JEG-3, in the assay with OV90 and in the assay on SKOV3 was “inactive” throughout. The Potency was 0.251 µM (active) in the assay with HeLa, 0.316 µM (active) in the assay with PA-1 and 0.316 µM (active) in the assay with Tov112D.

Regarding `CC1=C(COC2OC(CO)C(O)C(O)C2O)C(C(CO)C(=O)O)CC1` (stereo not drawn), the Potency result in the assay with C33A, in the assay on CASKI, in the assay with Es-2, with HeLa, in the assay with Hek293T and in the assay on JEG-3 was “inactive” throughout. In addition, the Potency entry with OV90, in the assay on PA-1, with SKOV3, with Tov-21-G and with Tov112D was “inactive” throughout.
